Columns and labels:
Assay in all cases: log2 ratio of Biotin-Ahx-Ub-VS probe labelling (fragment/DMSO); higher = less target engagement (more negative = stronger competition), active = hit call of the paper (q ≤ 0.05, log2 ratio ≤ -1)
Settings in all cases: compound concentration: 200 uM; treatment time: 3 h
[1] = molecular target: USP34 (UniProt Q70CQ2)
In short: (§1)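 HEK293T lysate, 495 µg per sample in Tris/CHAPS/IGEPAL buffer with protease inhibitors, was treated in triplicate with fragment at 200 µM or vehicle for 3 h and then with Biotin-Ahx-Ub-VS at 0.5 µM final for 1 h. Labelled DUBs were NeutrAvidin-enriched, digested with LysC and trypsin, and run by diaPASEF LC-MS/MS. Spectronaut label-free quantities were global-median-normalised, and values are average log2 fragment/vehicle ratios by unpaired t-test on proteins with ≥2 unique peptides.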

[2] = molecular target: T1, USP36 (UniProt Q9P275)
T1 sequence (whole entry): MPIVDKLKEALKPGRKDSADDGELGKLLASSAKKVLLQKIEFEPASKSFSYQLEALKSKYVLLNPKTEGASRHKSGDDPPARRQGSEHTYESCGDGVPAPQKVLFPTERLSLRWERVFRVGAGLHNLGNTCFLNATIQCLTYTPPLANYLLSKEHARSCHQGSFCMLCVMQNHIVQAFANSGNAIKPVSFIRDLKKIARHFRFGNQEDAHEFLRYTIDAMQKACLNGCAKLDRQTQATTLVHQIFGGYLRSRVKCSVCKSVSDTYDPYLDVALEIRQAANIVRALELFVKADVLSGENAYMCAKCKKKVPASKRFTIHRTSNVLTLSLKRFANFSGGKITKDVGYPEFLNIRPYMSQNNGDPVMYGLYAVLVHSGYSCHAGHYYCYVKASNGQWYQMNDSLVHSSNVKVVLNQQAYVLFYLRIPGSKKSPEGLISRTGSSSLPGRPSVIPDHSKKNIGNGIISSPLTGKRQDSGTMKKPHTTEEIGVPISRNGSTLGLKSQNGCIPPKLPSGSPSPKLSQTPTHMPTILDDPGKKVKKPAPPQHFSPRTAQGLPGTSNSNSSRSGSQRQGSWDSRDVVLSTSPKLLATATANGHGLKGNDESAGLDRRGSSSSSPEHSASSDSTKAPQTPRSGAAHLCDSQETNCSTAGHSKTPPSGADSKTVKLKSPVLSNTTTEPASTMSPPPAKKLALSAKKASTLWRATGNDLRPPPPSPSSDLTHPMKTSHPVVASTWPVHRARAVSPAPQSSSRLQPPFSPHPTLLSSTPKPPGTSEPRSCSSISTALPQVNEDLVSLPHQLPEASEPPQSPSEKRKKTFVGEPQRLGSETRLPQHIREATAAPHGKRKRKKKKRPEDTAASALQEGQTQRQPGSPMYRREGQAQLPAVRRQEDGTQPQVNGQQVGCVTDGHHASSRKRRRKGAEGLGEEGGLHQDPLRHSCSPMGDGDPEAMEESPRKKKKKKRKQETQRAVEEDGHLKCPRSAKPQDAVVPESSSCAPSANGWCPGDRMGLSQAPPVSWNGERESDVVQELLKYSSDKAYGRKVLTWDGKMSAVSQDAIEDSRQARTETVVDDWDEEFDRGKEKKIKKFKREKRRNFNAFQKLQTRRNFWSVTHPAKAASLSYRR
In short: as §1

[3] = molecular target: T2, USP38 (UniProt Q8NB14)
T2 sequence (whole entry): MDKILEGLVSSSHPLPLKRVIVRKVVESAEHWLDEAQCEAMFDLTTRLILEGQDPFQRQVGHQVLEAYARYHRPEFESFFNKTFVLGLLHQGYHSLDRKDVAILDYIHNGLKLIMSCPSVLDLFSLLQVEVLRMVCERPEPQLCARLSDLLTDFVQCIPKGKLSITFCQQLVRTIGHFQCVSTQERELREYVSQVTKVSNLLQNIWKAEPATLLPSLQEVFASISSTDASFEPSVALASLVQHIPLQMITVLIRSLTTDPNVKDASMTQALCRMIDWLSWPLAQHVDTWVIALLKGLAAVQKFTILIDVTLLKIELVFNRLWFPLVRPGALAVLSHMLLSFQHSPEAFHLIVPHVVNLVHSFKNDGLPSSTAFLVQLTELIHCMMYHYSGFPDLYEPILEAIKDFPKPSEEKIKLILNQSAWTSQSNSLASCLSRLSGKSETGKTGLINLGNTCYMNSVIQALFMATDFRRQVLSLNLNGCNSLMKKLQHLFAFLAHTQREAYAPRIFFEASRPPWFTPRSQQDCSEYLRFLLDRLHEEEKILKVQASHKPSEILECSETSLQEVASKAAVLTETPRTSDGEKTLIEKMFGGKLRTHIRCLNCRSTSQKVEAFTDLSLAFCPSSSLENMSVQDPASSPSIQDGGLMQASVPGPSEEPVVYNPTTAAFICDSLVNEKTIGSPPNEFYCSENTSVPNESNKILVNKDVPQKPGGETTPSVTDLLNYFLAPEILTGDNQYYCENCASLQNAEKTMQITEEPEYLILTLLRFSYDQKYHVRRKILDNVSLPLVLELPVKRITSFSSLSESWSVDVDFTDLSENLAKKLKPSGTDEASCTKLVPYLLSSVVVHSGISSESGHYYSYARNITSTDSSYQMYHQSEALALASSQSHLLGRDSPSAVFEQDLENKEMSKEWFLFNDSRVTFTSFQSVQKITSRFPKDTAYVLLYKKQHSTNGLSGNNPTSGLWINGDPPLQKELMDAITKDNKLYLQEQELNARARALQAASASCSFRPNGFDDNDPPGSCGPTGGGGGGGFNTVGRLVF
In short: as §1

[4] = molecular target: T3, USP39 (UniProt Q53GS9)
T3 sequence (whole entry): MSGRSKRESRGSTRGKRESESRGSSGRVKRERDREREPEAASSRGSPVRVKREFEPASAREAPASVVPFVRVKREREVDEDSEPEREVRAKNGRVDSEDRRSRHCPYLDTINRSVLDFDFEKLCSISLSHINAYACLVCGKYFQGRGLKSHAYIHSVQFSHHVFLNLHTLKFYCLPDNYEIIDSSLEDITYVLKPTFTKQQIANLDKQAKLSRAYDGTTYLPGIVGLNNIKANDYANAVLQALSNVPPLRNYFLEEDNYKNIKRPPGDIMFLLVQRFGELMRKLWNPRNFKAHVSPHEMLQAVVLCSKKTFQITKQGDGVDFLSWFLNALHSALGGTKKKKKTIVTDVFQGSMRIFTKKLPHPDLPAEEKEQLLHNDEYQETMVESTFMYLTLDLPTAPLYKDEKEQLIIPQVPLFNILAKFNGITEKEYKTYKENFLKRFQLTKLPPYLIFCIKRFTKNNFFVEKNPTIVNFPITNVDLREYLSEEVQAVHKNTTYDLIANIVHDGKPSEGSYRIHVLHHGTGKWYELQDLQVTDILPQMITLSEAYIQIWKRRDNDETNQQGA
In short: as §1

[5] = molecular target: T4, USP4 (UniProt Q13107)
T4 sequence (whole entry): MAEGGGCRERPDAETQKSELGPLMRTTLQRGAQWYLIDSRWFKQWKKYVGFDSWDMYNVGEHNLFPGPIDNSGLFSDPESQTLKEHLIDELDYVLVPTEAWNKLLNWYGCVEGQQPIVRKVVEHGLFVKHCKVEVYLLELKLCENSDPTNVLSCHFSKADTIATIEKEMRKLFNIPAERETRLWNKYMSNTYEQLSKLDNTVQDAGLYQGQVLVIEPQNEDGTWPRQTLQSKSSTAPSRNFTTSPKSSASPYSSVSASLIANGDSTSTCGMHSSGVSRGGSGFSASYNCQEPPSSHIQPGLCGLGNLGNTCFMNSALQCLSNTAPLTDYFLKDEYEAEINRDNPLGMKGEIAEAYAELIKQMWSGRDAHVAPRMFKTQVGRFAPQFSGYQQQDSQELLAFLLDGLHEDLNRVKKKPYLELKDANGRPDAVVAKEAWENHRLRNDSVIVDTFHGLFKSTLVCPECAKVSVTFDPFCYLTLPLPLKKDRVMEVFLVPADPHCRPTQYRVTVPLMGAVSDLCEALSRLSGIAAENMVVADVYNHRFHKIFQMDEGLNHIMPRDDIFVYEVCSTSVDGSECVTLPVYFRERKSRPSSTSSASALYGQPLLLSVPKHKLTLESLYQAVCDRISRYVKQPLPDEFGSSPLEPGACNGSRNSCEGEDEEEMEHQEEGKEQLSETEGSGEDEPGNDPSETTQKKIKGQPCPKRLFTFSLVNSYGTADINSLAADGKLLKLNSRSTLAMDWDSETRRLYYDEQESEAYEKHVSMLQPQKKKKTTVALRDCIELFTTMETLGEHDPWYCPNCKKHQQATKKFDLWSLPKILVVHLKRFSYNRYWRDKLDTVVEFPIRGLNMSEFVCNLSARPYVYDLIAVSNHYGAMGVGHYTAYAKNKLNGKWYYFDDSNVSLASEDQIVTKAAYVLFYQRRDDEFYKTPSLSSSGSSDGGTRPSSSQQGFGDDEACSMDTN
In short: as §1

Measured: log2 ratio of Biotin-Ahx-Ub-VS probe labelling

Chain of USP34 (Q70CQ2 whole entry, the tested form may be a part): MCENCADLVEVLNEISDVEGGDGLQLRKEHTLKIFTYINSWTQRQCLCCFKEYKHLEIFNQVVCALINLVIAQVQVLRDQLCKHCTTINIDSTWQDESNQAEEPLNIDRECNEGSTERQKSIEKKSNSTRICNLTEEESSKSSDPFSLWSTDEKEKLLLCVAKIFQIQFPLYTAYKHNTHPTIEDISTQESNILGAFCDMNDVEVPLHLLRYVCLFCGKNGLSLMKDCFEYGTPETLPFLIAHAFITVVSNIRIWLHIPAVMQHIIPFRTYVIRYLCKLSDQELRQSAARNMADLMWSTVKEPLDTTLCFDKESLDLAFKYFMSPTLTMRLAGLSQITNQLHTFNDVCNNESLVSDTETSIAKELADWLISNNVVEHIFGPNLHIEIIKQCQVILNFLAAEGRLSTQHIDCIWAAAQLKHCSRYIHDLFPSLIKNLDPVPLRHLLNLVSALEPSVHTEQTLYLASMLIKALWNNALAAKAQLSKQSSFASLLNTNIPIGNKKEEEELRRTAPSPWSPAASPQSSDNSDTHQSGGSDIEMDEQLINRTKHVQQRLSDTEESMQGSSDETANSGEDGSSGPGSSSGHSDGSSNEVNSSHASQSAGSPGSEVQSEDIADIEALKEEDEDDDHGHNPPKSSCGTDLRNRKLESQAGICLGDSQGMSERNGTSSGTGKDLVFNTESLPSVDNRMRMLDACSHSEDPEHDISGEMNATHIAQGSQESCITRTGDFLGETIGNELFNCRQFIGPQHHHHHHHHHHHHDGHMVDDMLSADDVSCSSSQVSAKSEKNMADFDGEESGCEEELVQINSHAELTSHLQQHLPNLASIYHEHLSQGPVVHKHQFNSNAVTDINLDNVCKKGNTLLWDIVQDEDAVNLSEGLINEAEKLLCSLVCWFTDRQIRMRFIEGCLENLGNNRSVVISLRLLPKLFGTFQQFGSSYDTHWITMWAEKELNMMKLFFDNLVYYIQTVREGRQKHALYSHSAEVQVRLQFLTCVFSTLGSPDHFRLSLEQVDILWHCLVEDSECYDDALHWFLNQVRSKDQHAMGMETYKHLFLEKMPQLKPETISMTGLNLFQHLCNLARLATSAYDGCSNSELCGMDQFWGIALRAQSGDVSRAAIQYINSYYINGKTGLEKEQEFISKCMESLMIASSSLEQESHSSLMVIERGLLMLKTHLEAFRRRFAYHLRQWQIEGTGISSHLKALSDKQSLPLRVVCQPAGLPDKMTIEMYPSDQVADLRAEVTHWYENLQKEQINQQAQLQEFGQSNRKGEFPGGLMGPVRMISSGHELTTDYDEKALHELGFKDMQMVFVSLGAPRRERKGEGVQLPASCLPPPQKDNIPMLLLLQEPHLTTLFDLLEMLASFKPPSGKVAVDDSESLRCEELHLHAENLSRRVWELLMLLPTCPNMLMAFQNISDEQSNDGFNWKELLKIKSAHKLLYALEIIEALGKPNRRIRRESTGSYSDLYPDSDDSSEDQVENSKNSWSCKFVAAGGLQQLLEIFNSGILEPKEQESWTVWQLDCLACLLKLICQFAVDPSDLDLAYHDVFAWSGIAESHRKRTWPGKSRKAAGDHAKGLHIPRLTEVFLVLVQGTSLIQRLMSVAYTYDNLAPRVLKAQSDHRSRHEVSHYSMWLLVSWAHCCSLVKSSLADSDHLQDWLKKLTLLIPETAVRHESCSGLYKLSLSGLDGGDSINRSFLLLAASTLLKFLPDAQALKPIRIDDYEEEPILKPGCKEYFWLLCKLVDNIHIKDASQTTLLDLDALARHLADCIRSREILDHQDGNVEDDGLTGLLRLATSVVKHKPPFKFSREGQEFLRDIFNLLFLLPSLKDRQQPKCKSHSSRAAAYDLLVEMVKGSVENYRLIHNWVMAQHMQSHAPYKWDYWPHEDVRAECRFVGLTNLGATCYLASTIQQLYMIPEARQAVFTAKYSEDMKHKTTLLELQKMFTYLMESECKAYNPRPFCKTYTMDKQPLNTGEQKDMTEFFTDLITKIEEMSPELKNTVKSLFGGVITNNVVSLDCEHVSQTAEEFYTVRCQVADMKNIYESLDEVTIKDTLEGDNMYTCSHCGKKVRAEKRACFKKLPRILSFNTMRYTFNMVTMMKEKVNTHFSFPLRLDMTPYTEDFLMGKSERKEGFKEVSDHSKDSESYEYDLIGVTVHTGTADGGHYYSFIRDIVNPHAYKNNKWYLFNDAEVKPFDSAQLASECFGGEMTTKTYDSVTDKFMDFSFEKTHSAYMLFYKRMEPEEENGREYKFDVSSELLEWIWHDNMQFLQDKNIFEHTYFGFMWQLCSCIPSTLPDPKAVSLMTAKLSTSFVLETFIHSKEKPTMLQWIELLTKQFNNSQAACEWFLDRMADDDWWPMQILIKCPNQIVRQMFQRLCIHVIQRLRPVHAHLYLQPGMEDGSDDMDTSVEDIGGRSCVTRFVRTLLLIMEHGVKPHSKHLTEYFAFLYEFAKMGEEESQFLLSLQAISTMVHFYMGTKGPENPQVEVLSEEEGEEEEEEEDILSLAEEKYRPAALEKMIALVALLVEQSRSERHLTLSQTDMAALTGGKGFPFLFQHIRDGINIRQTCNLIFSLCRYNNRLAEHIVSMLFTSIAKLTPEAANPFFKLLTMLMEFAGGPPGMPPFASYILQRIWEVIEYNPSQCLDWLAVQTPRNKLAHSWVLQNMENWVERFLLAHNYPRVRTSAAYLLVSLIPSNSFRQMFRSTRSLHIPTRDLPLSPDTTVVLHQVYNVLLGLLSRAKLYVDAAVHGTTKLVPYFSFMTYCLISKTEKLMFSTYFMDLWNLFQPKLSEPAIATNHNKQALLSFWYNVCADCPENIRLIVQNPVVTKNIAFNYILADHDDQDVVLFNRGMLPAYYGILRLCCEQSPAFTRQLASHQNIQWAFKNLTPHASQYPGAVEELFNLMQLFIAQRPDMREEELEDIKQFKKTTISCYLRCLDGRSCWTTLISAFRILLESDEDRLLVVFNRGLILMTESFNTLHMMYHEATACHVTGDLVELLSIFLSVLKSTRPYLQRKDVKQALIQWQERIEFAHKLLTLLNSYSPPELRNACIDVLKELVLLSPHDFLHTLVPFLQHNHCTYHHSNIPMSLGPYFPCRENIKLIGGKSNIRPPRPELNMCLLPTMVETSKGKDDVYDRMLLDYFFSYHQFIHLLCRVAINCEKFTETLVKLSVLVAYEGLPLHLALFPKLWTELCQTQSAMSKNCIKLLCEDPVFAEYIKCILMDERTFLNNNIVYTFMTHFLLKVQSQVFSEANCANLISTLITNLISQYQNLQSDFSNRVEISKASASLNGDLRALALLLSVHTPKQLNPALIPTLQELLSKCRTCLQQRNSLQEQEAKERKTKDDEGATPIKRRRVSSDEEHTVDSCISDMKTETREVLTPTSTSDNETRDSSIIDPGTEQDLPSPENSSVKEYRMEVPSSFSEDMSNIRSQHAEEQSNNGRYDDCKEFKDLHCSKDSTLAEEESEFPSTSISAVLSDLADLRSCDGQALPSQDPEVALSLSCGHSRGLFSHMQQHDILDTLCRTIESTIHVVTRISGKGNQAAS

Cc1ccn2cc(CNC(=O)CCl)nc2c1.Cl
inactive: [1] -0.192 | [2] -0.029 | [3] -0.0421 | [4] 0.0111 | [5] 0.0609

Source: the supplement of paper PMC11732987, “Enantioselective OTUD7B fragment discovery through chemoproteomics screening and high-throughput optimisation” (Communications Chemistry, 2025)
